# From PubChem BioAssay
# VP16 counter – inhibits Gal4-VP16 luciferase reporter, ROR gamma counter-screen; AID 2546; Drosophila S2 Gal4-VP16 UAS-luciferase, luminescence, 20 h; Potency, µM (doses to about 53.6 µM), for the others: top-dose activity, negative = inhibition, actives largely listed as inhibitors; 3.5% of 310,000 active;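 note: Gal4-VP16 expression switched on by copper sulfate through the metallothionein promoter; potency is the fitted concentration of half-maximal effect; % is set by controls: 0 for no effect and ±100 for the full control effect; nearly all actives have a fitted effect of over 50% in size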
# BCR signal inh – chronic active BCR signaling inhibition; ABC-DLBCL IkBa-CBG/CBR reporter, luminescence ratio, 4 h; Potency, µM (highest dose often 46.1 µM), inactives show top-dose activity change, negative = inhibition, hits mostly inhibitors; 0.05% of 340,000 active; AID 493014; active = well fitted inhibition curve with a large enough effect in the signal ratio, with a control signal flat, not every such curve was filed as active; inconclusive = small, poorly fitted or top-dose-only effect, or effect the other way, or a change in a side signal; the % refers to the signal ratio;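 note: potency is the fitted concentration of half-maximal effect; plate controls were basal doxycycline-induced cells for no effect and cells given 10 µM MG132 for full effect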
#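 TMD8 ABC-DLBCL cells carrying doxycycline-inducible green luciferase fused to IkappaBalpha plus unfused red luciferase were exposed to compounds (up to 46 uM) for 4 hrs at 37C. Activity came from the overlap-corrected green/red luminescence ratio.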
# MCF10A rereplic – induces DNA re-replication in MCF 10a normal breast cells | Potency, µM (titrated, usually from 46.1 µM), inactives show at the highest dose activity, positive = re-replication, most hits filed as activators | MCF 10A DNA re-replication, Hoechst nuclear intensity, 48 h | AID 624296 | 2.9% of 350,000 active; note: potency is the fitted concentration of half-maximal effect; % of control where 0% means no effect; nearly all actives have a fitted effect of over 50% in size
# SW480 rereplic – inducers of DNA re-replication in SW480 colon cancer cells | Potency, µM (highest dose often 46.1 µM), for inactives: at the top dose re-replication activation, most hits filed as activators | AID 624297 | 1.8% of 340,000 active | SW480 DNA re-replication, Hoechst DNA content imaging, 48 h; note: potency is the fitted concentration of half-maximal effect; % of control where 0% means no effect; nearly all actives have a fitted effect of over 55% in size
#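 Image-based read-out: total Hoechst fluorescence of nuclei (405 nm excitation, 500-530 nm emission), with hits raising the fraction of high-intensity nuclei. SW480 colon cells incubated 48 hr with compounds at 37 C.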
# RORg inh – blocks mouse ROR gamma transcriptional activity; 5.4% of 310,000 active; AID 2551; Drosophila S2 Gal4-RORgamma UAS-luciferase reporter, 20 h; P51450; Potency, µM (series often up to 53.6 µM), for inactives: at the top dose activity change, negative = inhibition, most hits filed as inhibitors; note: potency is the fitted concentration of half-maximal effect; % is set by controls: 0 for no effect and ±100 for the full control effect; nearly all actives have a fitted effect of over 60% in size
# Target sequence (P51450 whole entry, looked up, the tested form may be a part): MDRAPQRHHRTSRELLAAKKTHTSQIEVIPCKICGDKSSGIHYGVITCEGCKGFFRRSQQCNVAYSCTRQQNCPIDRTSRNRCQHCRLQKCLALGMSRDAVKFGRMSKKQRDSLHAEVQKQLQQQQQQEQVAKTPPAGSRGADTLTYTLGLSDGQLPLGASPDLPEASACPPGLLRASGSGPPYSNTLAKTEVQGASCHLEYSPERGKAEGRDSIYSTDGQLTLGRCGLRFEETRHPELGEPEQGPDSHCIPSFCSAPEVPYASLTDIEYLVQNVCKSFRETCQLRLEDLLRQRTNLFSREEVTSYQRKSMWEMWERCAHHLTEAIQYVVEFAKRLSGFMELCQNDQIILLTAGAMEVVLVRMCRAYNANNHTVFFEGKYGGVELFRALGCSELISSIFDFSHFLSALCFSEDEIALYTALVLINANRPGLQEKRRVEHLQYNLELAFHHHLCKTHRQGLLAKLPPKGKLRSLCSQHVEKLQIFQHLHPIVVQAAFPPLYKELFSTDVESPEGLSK
#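 Luciferase reporter read in Schneider cells carrying Gal4-RORγ (mouse) and UAS-Photinus luciferase; cells given compound 1 h before 700 uM copper sulfate induction, then incubated 20 h at ambient temperature.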
# Giardia killer – kills Giardia lamblia. AID 540267. 0.15% of 340,000 active. activity change, % at 7.66 µM, hits read low. Giardia lamblia trophozoite viability; in the data active = activity change below about -80%; inconclusive = between about -30% and that limit;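 note: parasites exposed to compound for two days anaerobically before the ATP read; % is set by controls: 0 for no effect and ±100 for the full control effect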
#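 Luminescence from cellular ATP indicates surviving trophozoites (100 cells/well) following 48 hrs anaerobic compound treatment at 37 deg C; signal develops 15-30 min at room temperature.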
# Starred values were filed as active, the others as inactive; ? = inconclusive; / = not tested or not shown; [ ] = remark or other dose. An excerpt weighted towards active compounds, which were near 8.3% of everything screened. Unless noted, calls come from the whole dose curve; as a rule, active = well fitted curve in the direction sought with a large enough effect; inconclusive = small, poorly fitted or top-dose-only effect, or another doubt; inactive = no such curve, though single readings can be large; an effect the other way counts as inactive or inconclusive.
SMILES,VP16 counter,BCR signal inh,MCF10A rereplic,SW480 rereplic,RORg inh,Giardia killer
COc1ccc(Cl)cc1NC(=O)C1CC(c2c(F)cccc2Cl)=NO1 (centres undefined),5%,?,13%,-35%,34%,7
COc1ccc(C(=O)Nc2ccc(N3CCN(C(=O)c4ccccc4)CC3)cc2)cc1[N+](=O)[O-],-10%,-7%,6%,-12%,18%,6
O=[N+]([O-])c1c(Nc2ccccc2O)cc(Cl)c2nonc12,2.8µM*,?,-3%,-5%,3.5µM*,13
O=C(O)c1ccc(CSc2nnc(-c3ccc(Cl)cc3)o2)cc1,3%,0%,1%,20%,39%,-8
CC1(C)CC(CCN)(Cc2ccccc2Cl)CCO1 (centres undefined),-2%,9%,-8%,1%,-13%,3
O=C(O)c1cnn(-c2nc(-c3ccc(Br)cc3)cs2)c1C(F)(F)F,?,-18%,-3%,-30%,2%,-5
CC[C@@H](C)[C@H](NC(=O)OCc1ccccc1)c1nnc([C@@H](NC(=O)OCc2ccccc2)[C@@H](C)CC)o1,-18%,-4%,-20%,2%,-19%,-6
CCOc1ccccc1NC(=S)N1CCCCCC1,?,1%,-1%,-12%,14µM*,-9
CN1CCN(C(c2ccc(C(F)(F)F)cc2)c2cc(Cl)c3cccnc3c2O)CC1 (centres undefined),0.89µM*,?,/,/,0.4µM*,/
CCCCCC(=O)N/N=C/c1ccc([N+](=O)[O-])o1,-27%,8%,28%,8.9µM*,-18%,-103*
COc1ccc(Nc2c3c(nc4ccccc24)CCC3)c(OC)c1,2%,?,?,?,1%,-4
O=C(c1ccc(Cl)cc1)C1C2C(=O)N(c3ccccc3)C(=O)C2C2CCCN21 (centres undefined),-3%,?,-10%,-12%,-31%,-23
CCCn1nnnc1NCc1c(F)cccc1Cl,-5%,4%,-16%,-95%,3%,-15
COc1cc(OC)c2cc(C(=O)N/N=C/c3ccccc3O)[nH]c2c1,5.6µM*,3%,-5%,17%,6.3µM*,11
O=C(Nc1nc2c(F)cccc2s1)C1CC1,?,?,2%,-12%,30%,32
Cc1nc(Cc2nnc(SCC(=O)N3CCN(c4ccc(O)cc4)CC3)o2)cs1,/,-2%,8%,2.1µM*,/,12
COc1ccc(F)c(CN2CCCC(CNS(=O)(=O)c3cccc4cccnc34)C2)c1 (centres undefined),0%,6%,17%,-19%,7%,14
COc1ccc(N=C2C(=O)N3c4c(cccc42)C(C)=CC3(C)C)cc1,-2%,-10%,21µM*,21µM*,-28%,?
Cc1c(C(=O)C(=O)N2CC=C(c3ccccc3)CC2)c2ccccc2n1C,3%,?,2.3µM*,7.3µM*,?,4
Cc1ccc(C(=O)/C=C/c2ccc(-c3ccc(C)cc3)o2)cc1,?,-1%,21µM*,69%,37%,0
O=C(Nc1nc(=O)c2ccccc2s1)c1ccccc1,6.3µM*,?,27%,1%,7.1µM*,-8
O=C(NC(=S)Nc1ccc(CN2CCOCC2)cc1)c1ccc(-c2ccc(Cl)cc2)o1,8%,8%,9%,20%,-41%,2
COc1ccc(-n2nnc3c(=O)n(CC(=O)Nc4ccc5c(c4)OCCO5)cnc32)cc1OC,-26%,1%,2%,-7%,-42%,10
COC(=O)CN1C(=O)S/C(=C/c2ccc(N3CCCCC3)o2)C1=O,5µM*,3%,?,?,?,5
CCOc1ccccc1NC(=O)CN(c1ccc(OC)cc1)S(=O)(=O)c1c(C)noc1C,-6%,?,6.5µM*,5.8µM*,-11%,3
SMILES,VP16 counter,BCR signal inh,MCF10A rereplic,SW480 rereplic,RORg inh,Giardia killer
O=C(NCCN1C(=O)S/C(=C\c2ccc(OC(F)F)cc2)C1=O)c1cnccn1,-17%,?,5.8µM*,5.8µM*,-5%,1
O=C(CCCn1cnc([N+](=O)[O-])n1)Nc1ccc(Cl)cc1Cl,?,-2%,10%,-59%,-27%,?
O=[N+]([O-])c1ccc(C=NNC(=S)NN=Cc2ccc([N+](=O)[O-])cc2)cc1,/,/,2%,?,/,7
CCC1CCCCN1C(=S)NC(=O)c1ccc([N+](=O)[O-])cc1 (centres undefined),0.28µM*,0%,?,?,0.25µM*,3
CCNc1nc2c(c(=O)n(C)c(=O)n2C)n1CCCc1ccccc1,11µM*,-13%,?,23µM*,?,0
CC(C)(C)c1cc(CCC(=O)N2CCCC2)cc(C(C)(C)C)c1O,-7%,4%,-21%,6%,-14%,-11
COc1ccc(-c2nnc(NC(=O)CSc3ccccc3)s2)cc1OC,22µM*,?,16%,14%,?,8
Cc1ccc2nc(-c3ccc(NC(=O)c4ccccc4S(C)(=O)=O)cc3)sc2c1,/,13%,/,/,/,/
COc1cccc(N=Nc2ccc3cccnc3c2O)c1,0.89µM*,-2%,28%,2%,0.56µM*,-13
CCN1CCN(C(c2cc3cccc(C)c3[nH]c2=O)c2nnnn2Cc2ccccc2)CC1 (centres undefined),5%,-8%,3%,1%,18%,14
CCCn1c(NC(=O)c2ccccc2)nc2ccccc21,1.8µM*,?,5%,3%,0.79µM*,-23
S=C(Nc1cccc2ccccc12)NN1CCOCC1,?,-9%,1%,1%,11µM*,-5
O=C(CCN1C(=O)c2cccc3cccc(c23)C1=O)Nc1ccccc1,-8%[10 µM],-14%,0%,-14%,25%,-25
CCn1cc(Cl)c(C(=O)Nc2cccc(CN3CCOCC3)c2)n1,5%,0%,20%,12%,12%,17
CCOC(=O)CC[C@H](NC(=O)Cn1cnc2c(OCc3ccccc3)ncnc21)C(=O)OCC,/,0%,-2%,-9%,/,3
CCCC/C=C1/CCC(CN(C)C)C1=O (centres undefined),/,/,5.8µM*,?,/,12
CN(C)c1ccc(/C=C2\CCCc3c2nc2ccccc2c3C(=O)O)cc1,-15%,-1%,18µM*,23%,33%,-21
O=c1[nH]cnc2c1ncn2[C@H]1C[C@H](O)[C@@H](CO)O1,/,/,/,/,/,-9
COc1ccc2[nH]c(C(=O)N/N=C/c3ccccc3OC)cc2c1,-14%,?,27%,?,-5%,-1
